Assay outcomes: PubChem, National Center for Advancing Translational Sciences (NCATS)
Many of the other results were omitted from the sample, so hits are more common in it than they were.
AmpC no deterg: blocks E. coli AmpC beta-lactamase in detergent-free assay | Potency, µM (titrated, usually from 57.1 µM), actives largely listed as inhibitors | P00811 | AmpC nitrocefin hydrolysis, absorbance 480 nm, 0.0001% Triton | 0.52% of 330,000 active; also: nearly all actives have a fitted effect of over 20% in size
Target sequence (P00811 whole entry, looked up): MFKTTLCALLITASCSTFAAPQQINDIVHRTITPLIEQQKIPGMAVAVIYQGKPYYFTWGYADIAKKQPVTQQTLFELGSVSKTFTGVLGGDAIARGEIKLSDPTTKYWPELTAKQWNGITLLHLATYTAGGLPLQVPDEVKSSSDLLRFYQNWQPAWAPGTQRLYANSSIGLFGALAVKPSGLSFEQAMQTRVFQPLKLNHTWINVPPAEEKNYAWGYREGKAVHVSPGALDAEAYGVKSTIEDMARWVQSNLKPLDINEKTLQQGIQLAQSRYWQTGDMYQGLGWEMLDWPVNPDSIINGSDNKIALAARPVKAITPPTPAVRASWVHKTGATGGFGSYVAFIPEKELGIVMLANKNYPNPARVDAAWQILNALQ
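AmpC (5.3 nM in the dispensed reagent) in 20 mM phosphate pH 7.0 with 0.01% (detergent screen) or 0.0001% Triton X-100 was preincubated with compounds for 15 min at room temperature. Nitrocefin was then added from an 800 uM solution, and hydrolysis was followed at 480 nm.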
SARS PLP yeast: inhibitors of SARS-CoV papain-like protease in yeast; S. cerevisiae expressing SARS-CoV PLpro, growth rescue; Potency, µM (titrated, usually from 32.9 µM), most hits filed as activators; 0.19% of 330,000 active; calls by dose curve; also: nearly all actives have a fitted effect of over 55% in size
Shiga toxin inh: Shiga toxin inhibition; Vero cells, Shiga toxin protein synthesis inhibition reporter; 9.2% of 290,000 active; inhibition, % at 38.7 µM; in the data active = inhibition mostly above about 28%, no sharp cut-off; inactive = mostly below about 43%
Cycloheximide cs: affects cycloheximide protein synthesis inhibition readout, counter-screen; cell reporter, cycloheximide protein synthesis inhibition counterscreen; max response, %; 12% of 300,000 active; AID 2314; in the data active = max response mostly above about 13%, no sharp cut-off; inactive = mostly below about 14%; also: read at 38.3 µM for the half of the compounds with a filed dose
AmpC detergent: inhibitors of E. coli AmpC beta-lactamase with detergent; AmpC hydrolysis of nitrocefin, absorbance 480 nm, 0.01% Triton; 0.041% of 370,000 active; Potency, µM (doses to about 114 µM), actives largely listed as inhibitors; also: nearly all actives have a fitted effect of over 25% in size
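AmpC (5.3 nM in the dispensed reagent) in 20 mM phosphate pH 7.0 with 0.01% (detergent screen) or 0.0001% Triton X-100 was preincubated with compounds for 15 min at room temperature. Nitrocefin was then added from an 800 uM solution, and hydrolysis was followed at 480 nm.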
AMA1-RON2 inh: AMA1-RON2 (P. falciparum) interaction inhibition | Potency, µM (titrated, usually from 58.2 µM), most hits filed as inhibitors | 0.2% of 360,000 active | AID 720542 | AlphaScreen AMA1-biotinylated RON2 peptide binding; also: nearly all actives have a fitted effect of over 45% in size
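AMA1 (3D7) with his tag at 25 nM final met compounds first, then biotinylated RON2 peptide at 25 nM; detection used donor plus acceptor beads, 10 µg/mL apiece, read by AlphaScreen after 30 min at room temperature.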
Large screens that a line does not name were inactive. Unless noted, calls follow the shape of the dose curve; as a rule, active = well fitted curve in the direction sought with a large enough effect; inconclusive = small, poorly fitted or top-dose-only effect, or another doubt; inactive = no such curve, though single readings can be large; an effect the other way counts as inactive or inconclusive.

Cc1csc(=O)n1CC(=O)OCC(=O)Nc1cc(Cl)ccc1[N+](=O)[O-]	AmpC detergent inconclusive
Cc1ccc(C(=O)Nc2ccc(Cl)cc2C(F)(F)F)c(Cl)c1	Shiga toxin inh 56.1, Cycloheximide cs 30.7
COc1ccc2c(c1)C(=O)CC(c1ccc(OC)c(OC)c1)O2 (centres undefined)	none (no result: Shiga toxin inh)
C=CCNC(=S)N/N=C/c1ccc(-c2cc(Cl)ccc2Cl)o1	none (no result: SARS PLP yeast)
O=C(CCNC(=O)c1ccccc1Cl)Nc1ccc2c(c1)OCO2	none
O=C(O)c1c(Cl)c(Cl)c(Cl)c(Cl)c1-c1c2cc(I)c(=O)c(I)c-2oc2c(I)c(O)c(I)cc12	none (no result: AmpC no deterg, SARS PLP yeast, AmpC detergent, AMA1-RON2 inh)
Cc1ccc2cc(CNC(C)(C)C)c(=O)[nH]c2c1	Cycloheximide cs 18, AmpC detergent inconclusive
COc1ccc(-c2csc(Nc3ccccc3)n2)cc1	Shiga toxin inh 97, Cycloheximide cs 29, AMA1-RON2 inh inconclusive
COc1ccc2c(c1)c1ncn(CC3CCCO3)c(=O)c1n2C (centres undefined)	none
CCOC(=O)C1CCCN(c2c(N3CCC(N4CCCCC4)CC3)c(=O)c2=O)C1 (centres undefined)	none
COc1ccc(C)cc1S(=O)(=O)N1CCN(c2ccccc2)CC1	none (no result: Shiga toxin inh)
CCN(Cc1ccccc1)C(=O)C1CCN(C(=O)Nc2ccccc2)CC1	none
COc1ccc(OC)c(Cc2nnc(CCC(=O)N3CCCCC3)o2)c1	Shiga toxin inh 73, Cycloheximide cs 22
O=C(NCc1ccccn1)Nc1ccccc1C(F)(F)F	Cycloheximide cs 15, AmpC detergent inconclusive
CC(C)n1c(=O)c(C=Nc2ccc(S(N)(=O)=O)cc2)c(O)n(Cc2ccco2)c1=O	AmpC no deterg 22µM
Cc1ccc(Cn2ccn(Cc3cccc(C(F)(F)F)c3)c(=O)c2=O)cc1	none (no result: AmpC no deterg, SARS PLP yeast, Shiga toxin inh, Cycloheximide cs, AMA1-RON2 inh)
CN(C)S(=O)(=O)c1cccc(N=C2NN=C(c3ccccc3)CS2)c1	AmpC detergent inconclusive
CCCC[N+](CC#CCO)(CC#Cc1ccccc1)CCCC	none
c1csc(-c2nn3c(C4COc5ccccc5O4)nnc3s2)c1 (centres undefined)	Shiga toxin inh 45, Cycloheximide cs 36
O=C(O)c1cc(Cl)nc2ccccc12	none
COc1ccc(O)c(C2=Nc3ccccc3N=C(c3ccco3)C2)c1	Cycloheximide cs 8.7
N/C(=N\OC(=O)Cc1ccccc1)c1cccc(Br)c1	Shiga toxin inh 47.6, AmpC detergent inconclusive
Cc1cccc(N=C2NN=C(c3ccccc3F)CS2)c1C	AmpC no deterg 12.6µM, Shiga toxin inh 51.2, Cycloheximide cs 34.2
O=C(CCl)Nc1ccccc1C(=O)Nc1ccc2c(c1)OCO2	Shiga toxin inh 41, Cycloheximide cs 57
CC1=NN(c2ccccc2)C(=O)/C1=C\c1cn(C)c2ccccc12	AmpC detergent inconclusive, AMA1-RON2 inh inconclusive
O=C(Nc1ccc2nc(-c3ccccc3)oc2c1)c1ccco1	Shiga toxin inh 47, Cycloheximide cs 29
O=C(CSCC(=O)Nc1cccc2ccccc12)Nc1cccc2ccccc12	AmpC no deterg inconclusive
C=CCn1c(=O)c(C(=O)Nc2ccccc2S(N)(=O)=O)c(O)c2ccccc21	Shiga toxin inh 72.5, Cycloheximide cs 30.6
COCCCn1c(=S)[nH]c2c(sc3ccccc32)c1=O	Cycloheximide cs 29
CN(Cc1cccnc1)C(=O)CC1C(=O)NCCN1CC(c1ccccc1)c1ccccc1 (centres undefined)	none
COc1ccc(N2CCN(Cc3nc(-c4ccc(C)cc4)no3)CC2)cc1	none (no result: AmpC no deterg, SARS PLP yeast, Shiga toxin inh, Cycloheximide cs, AMA1-RON2 inh)
O=C(Nc1cccc(NC(=O)c2cccs2)c1)c1ccc2c(c1)OCO2	AmpC no deterg 10µM, AmpC detergent inconclusive
Cc1cccnc1Nc1nc(-c2ccc(O)c(O)c2)cs1	Shiga toxin inh 79.9, Cycloheximide cs 45.4
Clc1ccccc1Cn1nnc2c(Nc3ccccc3)ncnc21	Cycloheximide cs 16
O=C(CNC(=O)c1cccs1)c1ccc([N+](=O)[O-])cc1	Shiga toxin inh 92, Cycloheximide cs 23
COc1ccc2cc(C#N)c(N3CCOCC3)nc2c1	none
CCOC(=O)c1c(C)[nH]c(C)c1S(=O)(=O)N1CCCC(C(=O)N2CCN(c3cccc(C)c3C)CC2)C1 (centres undefined)	none (no result: AmpC no deterg, SARS PLP yeast, Shiga toxin inh, Cycloheximide cs, AMA1-RON2 inh)
COC1=CC2(O)CCCC2=CC1=O (centres undefined)	none
COc1ccc(NC(=O)c2ccc(N(C)S(C)(=O)=O)cc2)cc1OC	AmpC detergent inconclusive
COc1ccc(CNC(=O)CN(C(=O)CCC(=O)Nc2nccs2)c2ccc3c(c2)OCO3)cc1	none
CCOc1ccc(-c2n[nH]c(C)c2-c2ccccc2OC)c(O)c1	none
CCC(C(=O)OCC(=O)Nc1cc(C)ccc1OC)c1ccccc1 (centres undefined)	Cycloheximide cs 26
O=C(Nc1ccc(OC(F)(F)F)cc1)c1cnccn1	Shiga toxin inh 101, Cycloheximide cs 55
COc1ccc(C(=O)COC(=O)c2ccco2)cc1	Shiga toxin inh 50.4, Cycloheximide cs 43.4
CNc1snc(C)c1C(=O)OCC(=O)N(C)Cc1ccccc1	none (no result: Shiga toxin inh, Cycloheximide cs)
COc1ccccc1C(=O)NNS(=O)(=O)c1ccc(F)cc1	AmpC detergent inconclusive (no result: Shiga toxin inh)
COc1cccc(C(=O)Nc2cccc3cccnc23)c1OC	Cycloheximide cs 22 (no result: Shiga toxin inh)
O=C(Nc1ccccc1Cl)NC1CCCCCCC1	AmpC no deterg 35.5µM, Shiga toxin inh 57.5, Cycloheximide cs 39.7
O=c1c(Cl)c(Cl)cnn1-c1ccccc1	none
COCCOC1CCN(C(=O)c2cc(COc3ccc(F)cc3F)on2)CC1	Cycloheximide cs 23
CCOC(=O)CSc1cccc2cccnc12	Shiga toxin inh 53.3
COc1cc(NC(=O)Cc2ccccc2)cc(OC)c1	none
N#CCC(=O)N/N=C/c1ccccc1Cl	none
Brc1ccc(-c2csc(Nc3nc(-c4ccc(Br)cc4)cs3)n2)cc1	Cycloheximide cs 22
COc1ccc(NC(=O)c2ccc(NC(=O)CN3CCN(c4ccccc4OC)CC3)cc2)cc1	none (no result: AmpC no deterg, SARS PLP yeast, Shiga toxin inh, Cycloheximide cs, AmpC detergent)
CC1SCC(=O)N(CC(=O)Nc2ccc3c(c2)OCO3)C1=O (centres undefined)	none
Cc1noc(C)c1C(=O)Nc1ccc(Cl)cc1C(F)(F)F	none
COc1cccc(OCC(=O)NC2CC(=O)N(c3ccc4c(c3)OCCO4)C2)c1 (centres undefined)	none (no result: AmpC no deterg, SARS PLP yeast, Shiga toxin inh, Cycloheximide cs, AMA1-RON2 inh)
CN1CCC/C1=C/C=C1\SC(=S)NC1=O	Shiga toxin inh 35
CN(C)CCCN(C(=O)c1ccco1)c1nc2cc3c(cc2s1)OCO3	Cycloheximide cs 12
O=C(CC(=O)c1ccccc1)Nc1ccc(Cl)cc1	Shiga toxin inh 80, Cycloheximide cs 36
COc1ccc(N=CC2=C(O)c3ccccc3C2=O)c(OC)c1	Cycloheximide cs 26.0
O=C(N/N=C/c1ccco1)c1cc(C2CC2)nc2ccccc12	AmpC no deterg 28µM (no result: AMA1-RON2 inh)
Cn1c(-c2ccc([N+](=O)[O-])cc2)nc2ccccc21	none
